Assay outcomes as filed in PubChem.
Only some compounds are listed: those with a hit (about 3.5% of all), similar ones and a draw of the others.
TEAD-YAP block: TEAD-YAP interaction inhibition, primary screen, TEAD-YAP interaction inhibitor project, luminescence, HEK-TIYL cells; TEAD-Gal4/YAP UAS-luciferase luminescence; inhibition, % at 9.12 µM; hit rate 1.4% among 640,000; in the data active = inhibition above about 32%;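 also: 0% = median of test compound wells and 100% = reference inhibitor wells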
GPR151 ag: activators of human GPR151, primary screen, cell-based, PathHunter beta-arrestin, luminescence | G-protein coupled receptor 151 (Homo sapiens), Q8TDV0 | PathHunter beta-arrestin GPR151 cells | activation, % at 11.2 µM | hit rate 1% among 650,000 | AID 1508602, 2020; in the data active = activation above about 4.9%;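 also: 0% = median of compound wells and 100% = cells with positive control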
FBW7 act: FBW7 E3 ligase activators, primary screen, biochemical, AlphaScreen, human; hit rate 0.13% among 650,000; normalized activity (activation), % at 26.1 µM; AID 1259310, 2017; F-box/WD repeat-containing protein 7 (Homo sapiens), Q969H0; AlphaScreen FBW7–phospho-cyclin E peptide binding, activator screen; in the data active = normalized activity above about 1.9%;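 also: purified mutant Fbw7 with reduced substrate affinity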
MITF primary: MITF inhibitors, primary screen, biochemical, AlphaScreen, human. Microphthalmia-associated transcription factor (Homo sapiens), O75030. AlphaScreen MITF homodimerization, bead proximity signal. inhibition, % at 2.6 µM. hit rate 0.91% among 650,000; in the data active = inhibition above about 50%;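 also: 0% = vehicle wells with protein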
Target sequence (O75030 whole entry, looked up): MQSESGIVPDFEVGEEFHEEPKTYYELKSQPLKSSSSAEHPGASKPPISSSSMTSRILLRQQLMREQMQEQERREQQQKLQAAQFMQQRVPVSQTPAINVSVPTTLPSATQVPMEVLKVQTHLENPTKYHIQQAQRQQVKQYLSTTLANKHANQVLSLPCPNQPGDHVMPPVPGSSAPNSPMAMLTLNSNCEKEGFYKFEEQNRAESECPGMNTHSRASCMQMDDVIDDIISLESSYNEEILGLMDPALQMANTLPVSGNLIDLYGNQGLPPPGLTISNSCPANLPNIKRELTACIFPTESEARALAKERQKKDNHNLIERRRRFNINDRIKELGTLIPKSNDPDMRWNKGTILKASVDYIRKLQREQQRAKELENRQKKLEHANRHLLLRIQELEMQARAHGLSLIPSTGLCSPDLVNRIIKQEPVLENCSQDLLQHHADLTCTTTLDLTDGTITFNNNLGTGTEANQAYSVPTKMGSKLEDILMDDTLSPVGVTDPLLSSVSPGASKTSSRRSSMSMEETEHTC
GPR151 conf act: GPR151 activators, triplicate retest, confirmation, cell-based, PathHunter beta-arrestin, luminescence; 6,700 tested, under 10 active; shares compounds with GPR151 ag; activation, % at 11.2 µM; GPR151 PathHunter beta-arrestin cells, 90 min; % of EA-reagent control over plate median;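 active = mean percent activation across replicates above the confirmation screen cutoff of 4.91%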
GPR119 counter: GPR119 activators in beta-arrestin cells, counter-screen for GPR151 activator project, cell-based, PathHunter beta-arrestin, luminescence, triplicate. shares compounds with GPR151 ag. 90 min; 0 = compound-well median, 100 = enzyme-acceptor control. activation, % at 11.2 µM. hit rate 0.3% among 6,700;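 active = mean percent activation in the counterscreen above 29.09%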;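 also: counterscreen on off-target GPR119 to flag nonselective hits from the GPR151 activator screen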
An asterisk follows results filed as active; nt = not tested or not shown.

SMILES	TEAD-YAP block	GPR151 ag	FBW7 act	MITF primary	GPR151 conf act	GPR119 counter
CC(C)(C)c1ccc(C(=O)Nc2nc(-c3cc4ccccc4oc3=O)cs2)cc1	-6	1	0	4	nt	nt
C/C(CC(=O)Nc1ccccn1)=N\NC(=O)C(c1ccccc1)c1ccccc1	-1	0	0	8	nt	nt
Fc1ccc(N2CCN(Cc3cn4ccccc4n3)CC2)cc1	-5	2	0	-15	nt	nt
COC(=O)C(NS(=O)(=O)c1ccc([N+](=O)[O-])cc1)c1ccccc1 (stereo not drawn)	9	9.3*	0	-2	0	3
CC1=CC(C)(C)N2C(=O)C3(C(C#N)=C(N)OC4=C3C(=O)CC(C)(C)C4)c3c(C)c(C)cc1c32 (stereo not drawn)	-4	9.5*	0	4	1	3
CCCC(=O)N(c1ccc2oc(C)c(C(=O)OCC)c2c1)S(=O)(=O)c1ccc2ccccc2c1	4	-2	0	8	nt	nt
O=C(c1cccc([N+](=O)[O-])c1)N1CCN(c2cccc(Cl)c2)CC1	13	1	0	8	nt	nt
CC(=O)Nc1ccc(S(=O)(=O)Nc2nc(-c3ccccc3)c(-c3ccccc3)o2)cc1	0	4	0	6	nt	nt
COc1ccccc1NC(=O)c1ccccc1NC(=O)c1ccccc1	9	0	2	15	nt	nt
O=[N+]([O-])c1ccc(S(=O)(=O)NCCc2cn3ccsc3n2)cc1	-4	-1	0	-1	nt	nt
Cc1ccc(NCCCCN2C(=O)c3ccccc3C2=O)cc1	-1	0	0	6	nt	nt
Oc1cccc2ccc(Nc3ccccn3)nc12	86*	5.1*	0	108*	-1	-8
CN1CCN(Cc2ccc(C#CCCO)cc2)CC1CCO (stereo not drawn)	0	5.0*	0	-10	0	0
O=C(CN1C(=O)COc2ccc(Cl)cc21)Nc1ccc([N+](=O)[O-])cc1	14	7.6*	0	-3	1	-2
CN(C)c1ccc(CNC(C)(C)CO)cc1	2	5.1*	1	14	1	3
COC(=O)c1ccccc1NC(=O)CSc1nnc(-c2ccco2)o1	-14	8.3*	0	-6	1	10
CCN(CC)CCCN1C(=O)C(C)SC1c1ccccc1[N+](=O)[O-] (stereo not drawn)	4	13*	0	9	1	9
CCOC(=O)C1CCN(S(=O)(=O)c2cc3[nH]c(=O)c(=O)[nH]c3cc2C)CC1	-1	5.2*	0	-8	0	-2
O=S(=O)(c1cccc2cnccc12)N1CCCN(S(=O)(=O)c2cccc3cnccc23)CC1	-1	-1	0	-4	nt	nt
CC1CCCC(C)N1C(=O)c1cc2nc(-c3cccs3)cc(C(F)(F)F)n2n1 (stereo not drawn)	6	5.4*	0	1	-1	3
O=C(Nc1cc(Cl)cc(Cl)c1)c1ccccn1	-7	0	0	0	nt	nt
COc1ccc(CCn2c(=S)[nH]c3cc(C(=O)N4CCC(C(N)=O)CC4)ccc3c2=O)cc1OC	-3	6.1*	0	14	-2	-4
CCOC(=O)N1CCN(C(=O)C2CCCN(c3nn4c(=O)cc(C)nc4s3)C2)CC1 (stereo not drawn)	-1	5.6*	0	-11	0	-11
COc1ccc2c(c1)O[C@H](c1ccc3c(c1)OCO3)C(OC(=O)N[C@H]1CCCc3ccccc31)C2=O (stereo partly drawn)	nt	5.3*	0	-21	0	5
CCS(=O)(=O)n1nc(-c2ccccc2)nc1NCc1ccco1	-10	12*	0	-8	0	4
SMILES	TEAD-YAP block	GPR151 ag	FBW7 act	MITF primary	GPR151 conf act	GPR119 counter
Cn1c(=NC(=O)CN2C(=O)CCC2=O)sc2cc(F)cc(F)c21	1	2	0	-3	nt	nt
CCOc1ccc(-n2nc(C(=O)Nc3c(F)cccc3F)c3ccccc3c2=O)cc1	1	-1	0	-2	nt	nt
O=C1CC(C(=O)N2CCC3(CC2)CC3C(=O)NCCC2=CCCCC2)c2ccccc21 (stereo not drawn)	-5	5.5*	0	-4	0	6
Cc1nccn1CCNC(=O)c1cccc2ccccc12	1	6.0*	0	-1	-1	-10
CNC(=O)CSc1nnc(-c2cccnc2)n1CCc1ccccc1	-3	0	0	-8	nt	nt
Cc1ccc2occ(CN3CCC(C4(CCC(C)C)NC(=O)NC4=O)CC3)c(=O)c2c1 (stereo not drawn)	9	0	0	0	nt	nt
COc1ccc(Nc2cc(-c3cncc(-c4ccc(OC)cc4)c3)nc(C)n2)cc1	-4	2	0	7	nt	nt
COc1cccc(C(=O)NNC(=O)C(=O)NC(C)C)c1	0	0	0	10	nt	nt
O=C1c2ccc([N+](=O)[O-])cc2C(=O)N1c1c[nH]c(=O)[nH]c1=O	9	5.1*	-2	1	0	1
O=c1cc(-c2ccc(O)cc2)oc2c(C3O[C@H](CO)[C@@H](O)[C@H](O)[C@H]3O)c(O)cc(O)c12 (stereo partly drawn)	-8	-1	0	32	nt	nt
N#C/C(=C/c1ccccc1[N+](=O)[O-])c1ccc2c(c1)OCO2	-8	5.7*	0	6	0	-13
COc1ccc(C(C)(C)C)cc1NC(=O)COn1nnc2ccc(C(F)(F)F)cc21	15	5.1*	0	-9	0	5
COc1cccc(-n2c(/C=C3\C(=O)N(C)c4ccc(C)cc43)nc3ccccc3c2=O)c1	16	-2	0	0	nt	nt
COc1ccc([N+](=O)[O-])cc1/C=C1\C(=O)N(c2ccccc2)N=C1C	-2	8.1*	0	-2	0	-1
CCCCNC(=O)N(O)C1(C)SC(=S)N(C)C1(C)C (stereo not drawn)	2	0	0	-18	nt	nt
Cc1nc(N(C)Cc2ccccc2)c2c3c(sc2n1)CCC3	-16	-1	0	4	nt	nt
O=S(=O)(CCOc1nc2cc(Cl)ccc2cc1CNC1CCOC1)c1ccccc1 (stereo not drawn)	1	6.8*	0	14	0	12
Cc1ccc(-c2nc(C3CCCN3C(=O)CCCC(=O)O)n3ccccc23)cc1 (stereo not drawn)	-13	5.5*	-1	4	0	-2
O=C(Nc1ccc(Br)cc1F)c1cnccn1	-8	1	0	4	nt	nt
CCN(c1ccccc1)S(=O)(=O)c1ccc(=O)[nH]c1	10	6.3*	1	13	-1	-3
CCOC(=O)c1sc(-c2ccccc2)cc1NC(=O)c1cc2ccccc2cc1OC	-20	-1	0	-11	nt	nt
CC(C)(C)NC(=O)c1ccc2c(c1)NC(=O)/C(=C\c1ccccc1F)S2	-3	1	0	-2	nt	nt
O=C1CCCN1CCn1cnc2c(Nc3ccc(N4CCOCC4)cc3)nc(Nc3ccc(-n4ccnc4)cc3)nc21	-3	5.9*	0	-2	0	-8
O=C(Nc1ccc(Br)cc1)c1cccc(N2C(=O)C3CCCCC3C2=O)c1 (stereo not drawn)	-8	7.5*	0	2	0	4
COc1cc(/C=C2/C(=N)N3N=C(C)SC3=NC2=O)cc(Br)c1OCCOc1c(C)cccc1C	5	-1	0	-9	nt	nt
O=C(Cn1c2ccccc2c(=O)c2cc(Cl)ccc21)Nc1ccc(F)c(Cl)c1	7	1	0	0	nt	nt
